Article PMC7819943, “Rice protein-binding microarrays: a tool to detect cis-acting elements near promoter regions in rice”
The full ranking holds about 35,000 sequences; the median of “fluorescence intensity (a.u.)” is about 10,000, and the highest 2% start at about 52,000. Shown is part of a subset that was picked to be rich in the highest values.

Biological target: T1, OsWOX13 (Oryza sativa, UniProt Q5QMM3 1-267)
T1 sequence: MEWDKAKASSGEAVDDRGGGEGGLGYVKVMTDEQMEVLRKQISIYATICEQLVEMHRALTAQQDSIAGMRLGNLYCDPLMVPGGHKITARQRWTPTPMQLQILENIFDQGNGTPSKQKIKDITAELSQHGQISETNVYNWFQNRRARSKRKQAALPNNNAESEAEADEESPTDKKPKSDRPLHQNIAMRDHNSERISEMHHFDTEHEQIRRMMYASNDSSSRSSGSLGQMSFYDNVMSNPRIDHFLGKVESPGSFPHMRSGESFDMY
Assay: protein-binding microarray (RPBM); PBS, 2% BSA, 51.3 ng/ul salmon testes DNA, 50 uM zinc acetate, 200 nM TF, 25 C, 1 h; high values mean tight binding
Conditions: protein: recombinant; tags: N-terminal polyhistidine and DsRed monomer fusion (pET32a); label: CyDye5-dUTP incorporated in the synthesized complementary strand; 3' TTTTT single-stranded linker to array surface; dsDNA, one strand shown
How it was run: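 The binding signal for each feature is its fluorescence intensity in arbitrary units. An Axon 4000B scanner was used to read a custom Agilent array that had been made double-stranded with Cy5-dUTP primer extension, blocked with 2% BSA, incubated at 25 °C for 1 h with 200 nM protein in PBS, 2% BSA, salmon testes DNA and 50 µM zinc acetate, and washed. The protein was an N-terminal polyhistidine–DsRed transcription factor fusion from E. coli BL21-CodonPlus, purified on Ni–NTA.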

Point of comparison: “TTTAAGATGATCAGATTTCTAATTGCAGTTCACCTTAACTCGGAGTCACCTAGTGCAG”, binding signal 7420 fluorescence intensity (a.u.). Against it:
- GCTATGATTGTCTTTAGGGTATCTAATAATTGTGGTTTGACGGAGTCACCTAGTGCAG — higher, 21700 fluorescence intensity (a.u.)
- ACCAAACGCCTTGATTGAAACCATCGATATACATATGTAACGGAGTCACCTAGTGCAG — higher, 34900 fluorescence intensity (a.u.)
- GAAAATGTTCCATCTGATTATAAATTATTATATTTTGGGACGGAGTCACCTAGTGCAG — lower, 4000 fluorescence intensity (a.u.)
- TGAAAGTAATTTGATGCTATAAGTCAAAGTTAAAGAGATGCGGAGTCACCTAGTGCAG — lower, 3500 fluorescence intensity (a.u.)
- GTTGCAGATTGAGAGCCAAAGACATTATCTTGATTCTATCCGGAGTCACCTAGTGCAG — higher, 13100 fluorescence intensity (a.u.)
- TATAAATATAATTTATCCAAAGAGCATTTATAAGGACTTCCGGAGTCACCTAGTGCAG — lower, 4240 fluorescence intensity (a.u.)
- TAGTGATTTTGTGAAATCTCAAAATATATTGATCCAGCTTCGGAGTCACCTAGTGCAG — lower, 5030 fluorescence intensity (a.u.)
- GCTTGACTAACATATTCTGTTGGATTGCTACCGCGCCATGCGGAGTCACCTAGTGCAG — lower, 7150 fluorescence intensity (a.u.)
- TCCATTAACATTTGCCATTATCGTACTGACTTTCGTACGACGGAGTCACCTAGTGCAG — lower, 3710 fluorescence intensity (a.u.)
- CGCCCACTGAATTAATCAATCAGTAAAGCTGCCACCGTGCCGGAGTCACCTAGTGCAG — higher, 39100 fluorescence intensity (a.u.)
- CCAAGATGAATTGGAACTTTGCACACCAACCAAATAGGGGCGGAGTCACCTAGTGCAG — lower, 3580 fluorescence intensity (a.u.)
- ATGTACTTAATTCAATTTGTCAAAAGAATTATGTATCCCTCGGAGTCACCTAGTGCAG — lower, 3990 fluorescence intensity (a.u.)
- GGTTCAACGGTACCCTTGATTGCTATAGAGAGTGATATATCGGAGTCACCTAGTGCAG — lower, 4670 fluorescence intensity (a.u.)
- GAAATTAATAACAAATTAAAACCAGAGCCAGCTGACTGCTCGGAGTCACCTAGTGCAG — higher, 21700 fluorescence intensity (a.u.)
- CCGACGGCTCAGATTGACTGCAGTAGTGGGTATCTCTTCTCGGAGTCACCTAGTGCAG — higher, 13700 fluorescence intensity (a.u.)
- TTATTTGTGGCTTGAAGATTGACAGCTTTTGTTGATTGCTCGGAGTCACCTAGTGCAG — higher, 9340 fluorescence intensity (a.u.)
- ATTGCAGATTGATTTATCTCGTCAAGATTGATGAGCATGCCGGAGTCACCTAGTGCAG — higher, 63500 fluorescence intensity (a.u.)
- CAGATCAATTTATCGAGATTGATCAAAAGCAAGATGATGCCGGAGTCACCTAGTGCAG — higher, 35000 fluorescence intensity (a.u.)
- TGCTTTATTATTTGATTGATTGATCACTTGTTGGATGGGACGGAGTCACCTAGTGCAG — higher, 64200 fluorescence intensity (a.u.)
- GACTTGATTTACAGATTTATTGACAGAGTTTTGCTAAGCTCGGAGTCACCTAGTGCAG — higher, 56600 fluorescence intensity (a.u.)
- TTAATTAGGTTTAATAGATTCATCTCGCAGTTTACAGGCACGGAGTCACCTAGTGCAG — higher, 18500 fluorescence intensity (a.u.)
- TGTTTGGATGATTTTATGGATGATCACTTCTCTTTATTTACGGAGTCACCTAGTGCAG — lower, 3280 fluorescence intensity (a.u.)
- GATTAATTAGATTTAATAAATTCATCTCGCAGTTTACAGGCGGAGTCACCTAGTGCAG — higher, 62200 fluorescence intensity (a.u.)
- GATTAATTAGGCTTCATAAATTCGTCTCGCAGTTTACAGGCGGAGTCACCTAGTGCAG — higher, 30800 fluorescence intensity (a.u.)
- TTTGTTGCTTTACTTGGGAGATTGATCGCTAAACGAGTCACGGAGTCACCTAGTGCAG — lower, 3150 fluorescence intensity (a.u.)
- TGCTAAAATTTTGACAATATTGTTAACTTGCTCTAGTTTACGGAGTCACCTAGTGCAG — lower, 6920 fluorescence intensity (a.u.)
- GAAGATGATGATGATTTAGCATGCAAATGAGCAGTTGACACGGAGTCACCTAGTGCAG — higher, 13800 fluorescence intensity (a.u.)
- TAAGTTTTAATTGAAATTTTGTTCACAAATACTCCAAATCCGGAGTCACCTAGTGCAG — higher, 11900 fluorescence intensity (a.u.)
- ATTTTAATTTTAATTATTAATACTCCATTAGCATTTAGTTCGGAGTCACCTAGTGCAG — higher, 18200 fluorescence intensity (a.u.)
- TTGCTAATGATGAATTAATTAGGCTTAATAAATTCGTCTCCGGAGTCACCTAGTGCAG — higher, 28300 fluorescence intensity (a.u.)
- GCATTTGCTAATGATGGATTAATTAGGCTTAATAGATTCGCGGAGTCACCTAGTGCAG — higher, 11800 fluorescence intensity (a.u.)
- GTGACTGACTGATGATAAATTTGATAATACGCGTCGTTAGCGGAGTCACCTAGTGCAG — higher, 63100 fluorescence intensity (a.u.)
- CATGATTAATTAAATATTAACGATCATAAATTTGAAAATTCGGAGTCACCTAGTGCAG — higher, 29300 fluorescence intensity (a.u.)
- CATCATGATTTGATGATGGATTAATTATGCTTAATAAATTCGGAGTCACCTAGTGCAG — higher, 55300 fluorescence intensity (a.u.)
- AAAATAAATTTGACTGTGAATATACGTTAACTGGTCATAGCGGAGTCACCTAGTGCAG — higher, 23100 fluorescence intensity (a.u.)
- ATTTATAAATTGATTTGGAGCACAGATCGATACGTGCAGACGGAGTCACCTAGTGCAG — higher, 53400 fluorescence intensity (a.u.)
- TGCTAATGATGGATTAATTAGGCTTAATAAATTCGTCTCGCGGAGTCACCTAGTGCAG — higher, 54700 fluorescence intensity (a.u.)
- ATGTTGATTGTCTAAAATCACAGATTTAGCACATTATCGACGGAGTCACCTAGTGCAG — higher, 29800 fluorescence intensity (a.u.)
- GTATAAATTTGGACAGATTGTGATTAGATTTATAGTCCTACGGAGTCACCTAGTGCAG — higher, 29800 fluorescence intensity (a.u.)
- CATTTGCTAATGATGGATTAATTAGGCTTAATAAATTTGTCGGAGTCACCTAGTGCAG — higher, 19900 fluorescence intensity (a.u.)
- AAATAACAAATTTGACTGTGAATATACGTATACTAGTTAGCGGAGTCACCTAGTGCAG — higher, 19300 fluorescence intensity (a.u.)
- GCCCACTCATAATTTCTCCCTTGATTTGTAAAGAAATAAGCGGAGTCACCTAGTGCAG — higher, 16000 fluorescence intensity (a.u.)
- GAAAATTAGTAGAGAACTAATTAGGGATAAAGTCATTATTCGGAGTCACCTAGTGCAG — higher, 13000 fluorescence intensity (a.u.)
- AAGATTTGTCTCATAAATTAGTCGCAATATGTGTAATTAGCGGAGTCACCTAGTGCAG — higher, 7560 fluorescence intensity (a.u.)
- AAAATATCAATTGGCCATAATCATTGTAAGCACTATACAGCGGAGTCACCTAGTGCAG — higher, 7780 fluorescence intensity (a.u.)
- ATCCAATCATACTCCAAGATCTGAAGAGAAGGAGGGATTGCGGAGTCACCTAGTGCAG — higher, 11900 fluorescence intensity (a.u.)
- GATGGACCAATTTGATTGTTGTTGGATTCTACGATGCATGCGGAGTCACCTAGTGCAG — higher, 9950 fluorescence intensity (a.u.)
- GCTTAAATTAATATACCTGAACCGGCGAGCATTTAAATTTCGGAGTCACCTAGTGCAG — lower, 5370 fluorescence intensity (a.u.)
- TTGATACTCTGATGATTGTAAAGTAAATTGTTTGAAATTTCGGAGTCACCTAGTGCAG — higher, 9650 fluorescence intensity (a.u.)
- GGATTAATTAGGCTTAATAAATTCATCTCGCAGTTTTCTGCGGAGTCACCTAGTGCAG — higher, 26200 fluorescence intensity (a.u.)
- ATGATTTGTTGTTGAGTTCGGTTTGAAATCAATATAAGTACGGAGTCACCTAGTGCAG — higher, 14700 fluorescence intensity (a.u.)
- TTGATTGATTTGTTTGCACTCCATGAAATAAGTGAGGGCTCGGAGTCACCTAGTGCAG — higher, 65200 fluorescence intensity (a.u.)
- TGGCTTAATTTAATCCCCTCCATTCCGGATGCCTCTCCCTCGGAGTCACCTAGTGCAG — higher, 20200 fluorescence intensity (a.u.)
- CGGATTAATTAGGCTTAATAAATTCATCTCGCAGTTTCCTCGGAGTCACCTAGTGCAG — higher, 50800 fluorescence intensity (a.u.)
- AGTACAAATGACGGATTAATTAGGCTTAATAAATTCGTCTCGGAGTCACCTAGTGCAG — higher, 19200 fluorescence intensity (a.u.)
- ACTAATGACGGATTAATTAGGCTTAATAAATTCGTCTCGCCGGAGTCACCTAGTGCAG — higher, 51500 fluorescence intensity (a.u.)
- AATGACTGATTAATTAGGCTTAATAAATTCATCTCGCAGTCGGAGTCACCTAGTGCAG — higher, 59600 fluorescence intensity (a.u.)
- ACGGATTAATTAGGCTTAATAAATTTGCCTCGCGGTTTCTCGGAGTCACCTAGTGCAG — higher, 39200 fluorescence intensity (a.u.)
- CTAATGACGAGATTAATTAGGCTTAATAAATTCGTCTCGCCGGAGTCACCTAGTGCAG — higher, 54800 fluorescence intensity (a.u.)
- TCGCTTAATTAATTTGGATTTGGATGCGGATCCCTCGCCTCGGAGTCACCTAGTGCAG — higher, 56000 fluorescence intensity (a.u.)
